The values below come from PubChem BioAssay (NCI).

The panel holds about 83,000 compounds, 20% with a hit somewhere; the sample as a whole holds those more often.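 Testing used 96-well plates and a 48-hour single-concentration exposure. Example: -40 means 40% of the starting cells died.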 Unmarked numbers belong to inactive results. Calls of active or inactive are those of the source. The calls were made as follows: active = growth percent below 10; inactive = the rest.

Among the test systems are HCT-15 colon; HT29 colon; SNB-75 CNS; SNB-19 CNS; U251 CNS; PC-3 prostate; SK-MEL-5 melanoma; UACC-62 melanoma; LOX IMVI melanoma; SK-MEL-28 melanoma; SK-MEL-2 melanoma; EKVX NSCLC; SN12C renal; UO-31 renal; TK-10 renal; ACHN renal; CAKI-1 renal; A498 renal; CCRF-CEM leukemia; MOLT-4 leukemia.
Holding throughout (test): NCI-60 one-dose screen, 48 h (100 = growth as untreated, 0 = no growth, -100 = all killed)
Common to all, as to conditions: 10 µM unless noted

For the compound `COc1cccc([C@H]2c3[nH]c4ccccc4c3C[C@H]3C(=O)N(CCCCCCC(=O)NO)CC(=O)N23)c1`, the growth with HCT-15 colon is 105%; with HT29 colon, 56.7%; in the experiment with SNB-75 CNS it was 7.84% (active); with SNB-19 CNS it was 68.4%; in the experiment with U251 CNS, 61.5%; in the experiment with PC-3 prostate it was 42.5%. Besides, the growth was 49.8% with SK-MEL-5 melanoma; 36.8% with UACC-62 melanoma; 49.4% in the experiment with LOX IMVI melanoma; 43% in the experiment with SK-MEL-28 melanoma; 60.1% in the experiment with SK-MEL-2 melanoma; 82.6% in the experiment on EKVX NSCLC. For the same compound, the growth was 62.8% with SN12C renal; 62.5% with UO-31 renal; 87.6% in the experiment on TK-10 renal; 69.1% in the experiment with ACHN renal; 75.1% with CAKI-1 renal; 75.6% in the experiment on A498 renal. Besides, the growth is 14% with CCRF-CEM leukemia and 18.5% in the experiment on MOLT-4 leukemia.
As to `CC(C)OC(=O)c1ccc2[nH]c(O)c(C(=Nc3ccc(N(C)C(=O)CN4CCN(C)CC4)cc3)c3ccccc3)c2c1`, the growth is -14.4% (active) with HCT-15 colon; -48.1% (active) in the experiment on HT29 colon; -98.1% (active) with SNB-75 CNS; 1.52% (active) in the experiment on SNB-19 CNS; -90.5% (active) in the experiment with U251 CNS; 9.18% (active) with PC-3 prostate. The growth with SK-MEL-5 melanoma was -95.4% (active); in the experiment on UACC-62 melanoma it was -44.1% (active); with LOX IMVI melanoma, -96.7% (active); in the experiment with SK-MEL-28 melanoma it was -54.4% (active); with SK-MEL-2 melanoma, -73.6% (active); in the experiment on EKVX NSCLC, -3.97% (active). Besides, the growth was 8.95% (active) in the experiment on SN12C renal; -96.3% (active) with UO-31 renal; -90.5% (active) in the experiment with TK-10 renal; 2.21% (active) in the experiment with ACHN renal; -93.4% (active) with CAKI-1 renal; -48.3% (active) with A498 renal. The growth in the experiment with CCRF-CEM leukemia was 6.41% (active); in the experiment on MOLT-4 leukemia, -17.9% (active).
Take `OCCCC1CCN(C(Cc2ccccc2)c2ccccc2)CC1` (stereo not given): the growth in the experiment on HCT-15 colon is 100%; in the experiment with HT29 colon, 76.5%; with SNB-75 CNS, 84.2%; in the experiment with SNB-19 CNS it was 101%; with U251 CNS, 93.2%; in the experiment on PC-3 prostate, 70.8%. Also, the growth is 101% in the experiment on SK-MEL-5 melanoma; 97.7% in the experiment with UACC-62 melanoma; 93.2% with LOX IMVI melanoma; 64.8% in the experiment with SK-MEL-28 melanoma; 52% in the experiment with SK-MEL-2 melanoma; 96.2% with EKVX NSCLC. Further, the growth in the experiment on SN12C renal was 102%; in the experiment on UO-31 renal it was 78.3%; with TK-10 renal it was 84.1%; in the experiment with ACHN renal, 81.8%; with CAKI-1 renal, 91.4%; with A498 renal it was 97.9%. The results for the growth in the experiment on CCRF-CEM leukemia and in the experiment with MOLT-4 leukemia were 100% and 99.1%, respectively.
Consider `Cc1ccc2c3c(c(=O)[nH]c2c1)C1(C(C#N)=C(N)O3)c2cc(Br)ccc2-c2ccc(Br)cc21`, for which the growth in the experiment on HCT-15 colon is 11.4%; with HT29 colon it was -14.7% (active); with SNB-75 CNS, -26.8% (active); in the experiment on SNB-19 CNS, -30% (active); with U251 CNS it was -66.4% (active); in the experiment on PC-3 prostate it was -30.2% (active). Also, the growth was 61.4% in the experiment on SK-MEL-5 melanoma; 40.1% in the experiment with UACC-62 melanoma; 2.99% (active) in the experiment on LOX IMVI melanoma; 48.7% in the experiment on SK-MEL-28 melanoma; 32.6% in the experiment with SK-MEL-2 melanoma; -32.9% (active) in the experiment with EKVX NSCLC. Also, the growth is -32.3% (active) in the experiment on SN12C renal; -62.3% (active) in the experiment on UO-31 renal; -36.2% (active) in the experiment with TK-10 renal; -15.8% (active) in the experiment with ACHN renal; -64.3% (active) in the experiment with CAKI-1 renal; -18.8% (active) in the experiment with A498 renal. For the same compound, the growth was 32.6% in the experiment on CCRF-CEM leukemia and 21.3% with MOLT-4 leukemia.
Regarding `Fc1cc(F)cc(C(c2c[nH]c3ccccc23)c2c[nH]c3ccccc23)c1`, the growth in the experiment on HCT-15 colon is 79.5%; in the experiment on HT29 colon, 99.1%; in the experiment with SNB-75 CNS, 106%; in the experiment on SNB-19 CNS, 104%; in the experiment with U251 CNS, 101%; in the experiment with PC-3 prostate, 67.1%. The growth was 88.2% with SK-MEL-5 melanoma; 84.9% with UACC-62 melanoma; 83.5% in the experiment on LOX IMVI melanoma; 101% in the experiment with SK-MEL-28 melanoma; 58.8% with SK-MEL-2 melanoma; 80.6% in the experiment with EKVX NSCLC. In addition, the growth in the experiment with SN12C renal is 95.7%; with UO-31 renal, 52.9%; in the experiment on TK-10 renal it was 144%; in the experiment with ACHN renal, 87.7%; in the experiment on CAKI-1 renal, 90.9%; with A498 renal, 71.7%. The growth was 89.1% with CCRF-CEM leukemia and 81.8% in the experiment with MOLT-4 leukemia.
Turning to `N=C(N)c1ccc(-c2ccc(-c3cc(Cl)cc(Cl)c3)o2)o1`, the growth is -89.3% (active) with HCT-15 colon; -81.1% (active) in the experiment on HT29 colon; -68.9% (active) in the experiment on SNB-75 CNS; -64.9% (active) in the experiment with SNB-19 CNS; -89.9% (active) in the experiment with U251 CNS; -25.8% (active) in the experiment on PC-3 prostate. In addition, the growth in the experiment with SK-MEL-5 melanoma was 16.2%; in the experiment on UACC-62 melanoma, -81% (active); in the experiment with LOX IMVI melanoma, -83.6% (active); in the experiment with SK-MEL-28 melanoma, -80.2% (active); in the experiment on SK-MEL-2 melanoma, -43.5% (active); with EKVX NSCLC, -88.2% (active). Besides, the growth in the experiment on SN12C renal was -67.6% (active); in the experiment with UO-31 renal, -68.1% (active); with TK-10 renal it was -76.3% (active); in the experiment with ACHN renal it was -88.7% (active); with CAKI-1 renal, -74.7% (active); with A498 renal, 58.8%. In addition, the growth was -39.1% (active) with CCRF-CEM leukemia and -60.4% (active) in the experiment on MOLT-4 leukemia.
For the compound `CCCC(=O)NC(c1ccc2c(c1)OCO2)c1ccc2cccnc2c1O` (stereo not given), the growth with HCT-15 colon is 35%; in the experiment on HT29 colon it was 25.4%; in the experiment with SNB-75 CNS, 17.5%; in the experiment on SNB-19 CNS, 29.5%; with U251 CNS it was 14.5%; in the experiment on PC-3 prostate, 33.5%. Further, the growth in the experiment on SK-MEL-5 melanoma was -12.4% (active); in the experiment on UACC-62 melanoma it was -5.34% (active); in the experiment on LOX IMVI melanoma it was 12%; in the experiment on SK-MEL-28 melanoma, 34.5%; in the experiment with SK-MEL-2 melanoma, 46%; in the experiment with EKVX NSCLC, 19.1%. Further, the growth in the experiment on SN12C renal was 23.9%; with UO-31 renal it was -23.2% (active); in the experiment with TK-10 renal it was 25.8%; in the experiment with ACHN renal, 5.12% (active); in the experiment on CAKI-1 renal, 6.21% (active); with A498 renal it was 12.9%. The growth with CCRF-CEM leukemia was 4.72% (active); in the experiment with MOLT-4 leukemia, 2.22% (active).
With `Cc1nc2c(=O)[nH]c(SCC(=O)Nc3cccc(F)c3)nc2[nH]c1=O`, the growth with HCT-15 colon is 102%; in the experiment with HT29 colon it was 107%; in the experiment on SNB-75 CNS, 93.6%; in the experiment with SNB-19 CNS it was 102%; in the experiment with U251 CNS, 106%; in the experiment with PC-3 prostate it was 102%. Also, the growth in the experiment on SK-MEL-5 melanoma was 102%; in the experiment on UACC-62 melanoma, 98.9%; with LOX IMVI melanoma it was 101%; in the experiment on SK-MEL-28 melanoma, 107%; with SK-MEL-2 melanoma, 103%; in the experiment with EKVX NSCLC, 104%. For the same compound, the growth was 100% in the experiment on SN12C renal; 84% with UO-31 renal; 105% in the experiment with TK-10 renal; 105% in the experiment on ACHN renal; 89.3% in the experiment with CAKI-1 renal; 111% with A498 renal. In addition, the growth in the experiment with CCRF-CEM leukemia was 90.8%; in the experiment on MOLT-4 leukemia, 100%.
